From PubChem BioAssay (NCI)
About 83,000 compounds went through this panel and 20% of them were active in at least one assay; those are over-represented in the sample as a whole.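 Interpretation: 100, growth as untreated; towards 0, rising growth inhibition; 0, no net growth; 0 to -100, cell death. Compounds scoring below 10 were considered active.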 Unmarked numbers belong to inactive results. Calls of active or inactive are those of the source.

What was measured:
Experiment in all cases: NCI-60 one-dose screen, 48 h (100 = growth as untreated, 0 = no growth, -100 = all killed)
Conditions in all cases: 10 µM unless noted
SK-MEL-2 melanoma = tested on: SK-MEL-2 melanoma
EKVX NSCLC = tested on: EKVX NSCLC
SN12C renal = tested on: SN12C renal
UO-31 renal = tested on: UO-31 renal
TK-10 renal = tested on: TK-10 renal
ACHN renal = tested on: ACHN renal
CAKI-1 renal = tested on: CAKI-1 renal
A498 renal = tested on: A498 renal
CCRF-CEM leukemia = tested on: CCRF-CEM leukemia
MOLT-4 leukemia = tested on: MOLT-4 leukemia

Row | Structure (SMILES) | growth (SK-MEL-2 melanoma) | growth (EKVX NSCLC) | growth (SN12C renal) | growth (UO-31 renal) | growth (TK-10 renal) | growth (ACHN renal) | growth (CAKI-1 renal) | growth (A498 renal) | growth (CCRF-CEM leukemia) | growth (MOLT-4 leukemia)
1 | CC[C@@H]1NC(=O)[C@@H]2CCCCN2C(=O)[C@@H]2CCCN2C(=O)[C@@H](NC(=O)[C@H](Cc2cc(F)cc(F)c2)NC(=O)Nc2ccc(C3CC3)cc2F)[C@H](C)OC(=O)[C@@H]2C[C@@H](C)CN2C1=O | 9.64% (active) | 20.4% | 12% | 11.2% | 34% | 12.1% | 9.54% (active) | -5.62% (active) | 40.5% | 17%
2 | CCC(Br)(CC)C(=O)c1ccc(OCC(=O)O)c(Cl)c1Cl | 94.6% | 95.3% | 89.1% | 92.1% | 125% | 108% | 83.8% | 97.1% | 116% | 109%
3 | Cc1cccc(C[C@H](NC(=O)Nc2ccc(Cl)cc2F)C(=O)N[C@@H]2C(=O)N3C[C@H](O)C[C@H]3C(=O)N3CCN(C)C[C@H]3C(=O)N[C@@H](C)C(=O)N3C[C@H](C)C[C@H]3C(=O)O[C@H]2C)c1 | 34.4% | 71.4% | 20.5% | 83.6% | 81.4% | 102% | 59.1% | 23.7% | 57.2% | 43.4%
4 | C=C(C)[C@@H]1CC[C@]2(C(=O)NCCCCCCN(CCCN)CCCN)CC[C@]3(C)[C@H](CC[C@@H]4[C@@]5(C)CC[C@H](OCCCN)C(C)(C)[C@@H]5CC[C@]43C)[C@@H]12 | 122% [100 µM] | 141% [100 µM] | 81.9% [100 µM] | 53.4% [100 µM] | 119% [100 µM] | 75.6% [100 µM] | 94.5% [100 µM] | 130% [100 µM] | 11.8% [100 µM] | 10.1% [100 µM]
5 | CC(=O)CC(=O)SC1=NCCS1 | 131% | 111% | 108% | 98.9% | 110% | 108% | 97.2% | 121% | 87.2% | 98.8%
6 | COc1ccc(C2=C(c3cn(C)c4ccccc34)C(=O)OC2)cc1OC | 33.6% | 53% | 36.9% | 25% | 61.4% | 34% | 25.6% | -10.9% (active) | 31.2% | 32.4%
7 | CN(C)c1ccc(-c2ccc(-c3ccc(C(=N)N)cc3)s2)cc1 | 107% | 85.9% | -50.1% (active) | 80.8% | -87.9% (active) | -38.8% (active) | 96.6% | 0.528% (active) | -22.5% (active) | 2.73% (active)
8 | Nc1nc(Nc2ccccc2)c2ncn(Cc3cc4c(cc3Br)OCO4)c2n1 | 36.9% | 44.7% | 7.96% (active) | 40.3% | 35.1% | 16.9% | 18.2% | -3.53% (active) | 11.2% | 10.4%
9 | N#CCCc1c[nH]c2ccccc12 | 88.4% | 94.3% | 101% | 68% | 104% | 97% | 87.3% | 103% | 81.6% | 96.1%
10 | C[C@H]1[C@H](C)CC[C@]2(C(=O)O)CC[C@]3(C)C(=CC[C@@H]4[C@@]5(C)C/C(=C/c6ccco6)C(=O)C(C)(C)[C@@H]5CC[C@]43C)[C@H]12 | -64% [100 µM] (active) | -68.4% [100 µM] (active) | -56% [100 µM] (active) | -99.5% [100 µM] (active) | -73.4% [100 µM] (active) | -97.9% [100 µM] (active) | -74.6% [100 µM] (active) | -56.2% [100 µM] (active) | -26.4% [100 µM] (active) | -10.8% [100 µM] (active)
11 | CCCCCN(CCCCC)CCCCCCCCN1CCCc2ccccc21 | 89.7% | 76.7% | 89.7% | 62% | 89% | 91.1% | 54.8% | 114% | 81.7% | 27.7%
12 | COc1cc2c(c(OC)c1OC)-c1cc(I)c(O)cc1[C@@H](NC(C)=O)CC2 | 53.4% | 60.2% | 38.6% | 25.3% | 66.9% | 27.9% | 30.7% | 49.2% | 30% | 33.7%
13 | O=C(N[C@@H]1CCCc2ccccc21)[C@H](CCC(=O)N1CCN(C2CCCCC2)CC1)N1C(=O)[C@@H](N2C(=O)OC[C@@H]2c2ccccc2)[C@H]1/C=C/c1ccccc1 | 20.6% | 51.2% | 25.4% | 21% | 47% | 36.4% | 37.9% | 31.8% | 22.8% | -1.99% (active)
14 | CC[C@@](C)(NC(=O)[C@H](C)NC(=O)CCNC(=O)C(C)(C)NC(=O)[C@H](C)NC(=O)[C@@H]1CCCN1C(=O)[C@@](C)(CC)NC(=O)[C@H](Cc1ccccc1)NC(=O)C1CCCN1C(=O)C(C)(C)NC(=O)C1CCCN1C(=O)C(C)(C)NC(C)=O)C(=O)NCCC(=O)N[C@@H](CC(C)C)C(=O)NC(C)(C)C(=O)NCCC(=O)N[C@@H](CC(C)C)C(=O)NC(C)(C)C(=O)NC(C)(C)C(=O)N[C@@H](CC(C)C)C(=O)NCCC(=O)NCO (stereo not given in full) | -89% (active) | -100% (active) | -76.7% (active) | -90.7% (active) | -98.9% (active) | -90.1% (active) | -98.2% (active) | -97.4% (active) | -61.1% (active) | -61.1% (active)
15 | CC1=CC[C@@H]2C(C)(C)C(=O)CC[C@@]2(C)[C@@H]1COc1ccc2ccc(=O)oc2c1 | 77% | 71.4% | 76.1% | 39% | 82% | 74.2% | 47.3% | 75.3% | 61.9% | 39.1%
16 | NC(=O)CC1C=CCC1 (stereo not given) | 105% | 105% | 99.4% | 91.5% | 89.2% | 100% | 99.2% | 97.1% | 82.4% | 95.6%
17 | O=[N+]([O-])c1cc([N+](=O)[O-])c(C(F)(F)F)cc1NN=C(c1ccc(O)cc1)c1ccc(O)cc1 | -80.3% (active) | 92.7% | 79.7% | -79.4% (active) | 123% | 12.8% | 98% | 103% | 112% | 107%
18 | O=C(N/N=C1\c2ccccc2-c2cccc(C(=O)O)c21)c1ccc(O)cc1 | 102% | 97.2% | 91.1% | 80.4% | 98.1% | 99.5% | 86.9% | 73.1% | 89.9% | 99.8%
19 | CO[C@H]1CC[C@@]2(C)C(=CC[C@H]3[C@@H]4C[C@H](O)C[C@@]4(C)CC[C@@H]32)C1 | 67.2% | 76.4% | 64.8% | 66.1% | 58.9% | 69.6% | 42.8% | 55.8% | 19.3% | 33.5%
20 | c1cc2ccc1CNCCN1CCNCc3ccc(cc3)Oc3ccc(cc3)CNCCN(CCNCc3ccc(cc3)O2)CCNCc2ccc(cc2)Oc2ccc(cc2)CNCC1 | -94.5% (active) | 15.2% | -80.5% (active) | 85.3% | 29.4% | 84.4% | 47.5% | 48% | -17.4% (active) | -45.4% (active)
21 | Cc1c(Cn2cc(COc3ccc(Br)cc3)nn2)c(C)c(Cn2cc(COc3ccc(Br)cc3)nn2)c(C)c1Cn1cc(COc2ccc(Br)cc2)nn1 | 87.9% | 99.5% | 92.6% | 85.5% | 67.4% | 66.7% | 75.1% | 80.6% | 83% | 103%
22 | CC(C)C1=NOC(=O)C1=Cc1cn(-c2ccccc2)nc1-c1ccc(Cl)cc1 | 85.6% | 98.5% | 78.2% | 71.4% | 83.3% | 82.6% | 65.8% | 91.4% | 4.95% (active) | -4.85% (active)
23 | O=C(Nc1ccc(C(=O)/C=C/c2ccc(N3CCOCC3)cc2)cc1)Nc1ccc([N+](=O)[O-])cc1 | 97.6% | 112% | 97% | 83.5% | 88.5% | 94.4% | 82.6% | 5.47% (active) | 84.4% | 66.2%
24 | Clc1ccc(N2CCN(CCCN3CCN(c4cccc(Cl)c4)CC3)CC2)cc1 | 96.7% | 41.9% | 64.2% | 36.6% | 41.4% | 71.6% | 42.7% | 60.4% | 58.9% | 43.7%
